This is an account of results in PubChem BioAssay (EPA / NIEHS).

Each structure is given as a SMILES string. Values joined by “and” are separate entries in the source; they are usually repeats but may differ in a detail not shown here. Equal values may be shown once. Records with an inconclusive call do not appear. Active and inactive are the calls of the source. How the source made its calls, unless noted: active means hit-call score of the fitted dose curve at least 0.9, where 1 is the maximum; inactive means score below 0.9.

A short description of assay [1]: ATG_XTT_Cytotoxicity: Cytotoxicity Assessment in the Attagene TRANS-FACTORIAL HepG2 Assay (AID 2283584; active means hit-call score of the fitted dose curve at least 0.9, where 1 is the maximum;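 on AC50: cells exposed to compound for 24 h before reading; active means loss of viability signal versus DMSO baseline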). In short, it runs like this:
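Cells: human HepG2, transiently transfected with MRTU reporter constructs. Exposure 24 h. Readout: XTT, cell number. Baseline/neg ctrl DMSO; loss-of-signal scored.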

Read-out in assay [2]: NAD(P)H dehydrogenase [quinone] 1 (NQO1), NQO1 (gene 1728)
The experiment in a line: LTEA_HepaRG_NQO1: Life Technologies and Expression Analysis (LTEA) Assay for NAD(P)H dehydrogenase [quinone] 1 (NQO1) using HepaRG (AID 2283526). Conditions: mRNA level, 48 h; actives raise or lower the signal. The essentials: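 Human HepaRG hepatic cells received chemicals for 48 h in serum-free induction medium with 0.5% DMSO, up to 100 uM. Expression was assessed by TaqMan qRT-PCR against housekeeping controls and fitted bidirectionally against DMSO.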

Read-out in assay [3]: Nuclear factor erythroid 2-related factor 2 (Homo sapiens) (UniProt Q16236)
The experiment in a line: LTEA_HepaRG_NFE2L2: Life Technologies and Expression Analysis (LTEA) Assay for Nuclear factor erythroid 2-related factor 2 (NFE2L2) Transcription Factor using HepaRG (AID 2283527). To be noted: mRNA level, 48 h; actives raise or lower the signal. In short, it runs like this: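 Differentiated human HepaRG cells in serum-free induction medium were exposed for 48 h to eight concentrations (top 100 uM, half-log dilutions, 0.5% DMSO), in duplicate. NFE2L2 mRNA was quantified by TaqMan qRT-PCR, normalized to ACTB, GAPDH and POLR2A, with bidirectional fitting versus DMSO.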

Read-out in assay [4]: succinate dehydrogenase complex iron sulfur subunit B (SDHB), SDHB (gene 6390)
The experiment in a line: LTEA_HepaRG_SDHB: Life Technologies and Expression Analysis (LTEA) Assay for succinate dehydrogenase complex iron sulfur subunit B (SDHB) using HepaRG (AID 2283528). To be noted: mRNA level, 48 h; actives raise or lower the signal. The essentials:
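SDHB transcript level read by TaqMan qRT-PCR, housekeeping-normalised (ACTB, GAPDH, POLR2A), after 48 h chemical treatment of plated HepaRG cells; eight concentrations top 100 uM, half-log steps, 0.5% DMSO, duplicates; fitted both directions against DMSO.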

Read-out in assay [5]: Signal transducer and activator of transcription 3 (Homo sapiens) (UniProt P40763)
The experiment in a line: LTEA_HepaRG_STAT3: Life Technologies and Expression Analysis (LTEA) Assay for Signal transducer and activator of transcription (STAT3) using HepaRG (AID 2283529). To be noted: mRNA level, 48 h; actives raise or lower the signal. The essentials:
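Differentiated human HepaRG cells in serum-free induction medium were exposed in duplicate for 48 h to eight half-log concentrations up to 100 uM in 0.5% DMSO. STAT3 mRNA was quantified by TaqMan qRT-PCR, normalized to ACTB, GAPDH and POLR2A, and fitted bidirectionally against DMSO.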

Read-out in assay [6]: solute carrier (SLCO1B1), SLCO1B1 (gene 10599)
The experiment in a line: LTEA_HepaRG_SLCO1B1: Life Technologies and Expression Analysis (LTEA) Assay for solute carrier (SLCO1B1) using HepaRG (AID 2283530). Conditions: mRNA level, 48 h; actives raise or lower the signal. The essentials:
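HepaRG, serum-free induction medium, 48 h dosing, 8-pt half-log from 100 uM, 0.5% DMSO vehicle, duplicates. Readout: SLCO1B1 mRNA, qRT-PCR, ACTB/GAPDH/POLR2A normalization; up or down fit vs DMSO.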

Read-out in assay [7]: sulfotransferase 2A1 (SULT2A1), SULT2A1 (gene 6822)
The experiment in a line: LTEA_HepaRG_SULT2A1: Life Technologies and Expression Analysis (LTEA) Assay for sulfotransferase 2A1 (SULT2A1) using HepaRG (AID 2283531). Conditions: mRNA level, 48 h; actives raise or lower the signal. The essentials: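 Transcript levels of SULT2A1, quantified by qRT-PCR and normalized to three housekeeping genes, serve as the readout. Human HepaRG cultures receive test chemicals for 48 h at up to 100 uM in half-log steps, with 0.5% DMSO vehicle.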

Read-out in assay [8]: Transforming Growth Factor (TGFA), TGFA (gene 7039)
The experiment in a line: LTEA_HepaRG_TGFA: Life Technologies and Expression Analysis (LTEA) Assay for Transforming Growth Factor (TGFA) using HepaRG (AID 2283532). Conditions: mRNA level, 48 h; actives raise or lower the signal. The essentials: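 Differentiated human HepaRG cells, plated 48 h then switched to serum-free induction medium, were exposed in duplicate for 48 h to 8-point half-log series from 100 uM in 0.5% DMSO. TGFA mRNA measured by qRT-PCR, normalized to ACTB/GAPDH/POLR2A, bidirectional fit versus DMSO.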

Read-out in assay [9]: Transforming Growth Factor (TGFB1), TGFB1 (gene 7040)
The experiment in a line: LTEA_HepaRG_TGFB1: Life Technologies and Expression Analysis (LTEA) Assay for Transforming Growth Factor (TGFB1) Transporter using HepaRG (AID 2283533). To be noted: mRNA level, 48 h; actives raise or lower the signal. In short, it runs like this: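 HepaRG, 48 h post-plating, switched to serum-free induction medium; chemicals 100 uM top, half-log, 8 pts, 0.5% DMSO, dup; 48 h exposure; RNA → Fluidigm TaqMan qRT-PCR; norm ACTB/GAPDH/POLR2A; bidirectional fit vs DMSO.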

Read-out in another assay: TIMP1, TIMP1 (gene 7076)
The experiment in a line: LTEA_HepaRG_TIMP1: Life Technologies and Expression Analysis (LTEA) Assay for TIMP1 using HepaRG (AID 2283534). To be noted: mRNA level, 48 h; actives raise or lower the signal. The essentials:
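Readout is TIMP1 mRNA level measured by qRT-PCR and normalized to three housekeeping genes. Human HepaRG cells were treated for 48 h in duplicate at eight concentrations up to 100 uM (0.5% DMSO); gain or loss fitted against DMSO.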

Read-out in assay [10]: Thyroid Hormone Responsive (THRSP), THRSP (gene 7069)
The experiment in a line: LTEA_HepaRG_THRSP: Life Technologies and Expression Analysis (LTEA) Assay for Thyroid Hormone Responsive (THRSP) using HepaRG (AID 2283536). Conditions: mRNA level, 48 h; actives raise or lower the signal. The essentials: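 Differentiated human HepaRG cells were exposed in duplicate for 48 h in serum-free induction medium to eight concentrations (top 100 uM, half-log steps, 0.5% DMSO). Expression was quantified by TaqMan qRT-PCR, normalized to ACTB, GAPDH and POLR2A, with bidirectional fitting against DMSO.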

Read-out in assay [11]: UDP glucuronosyltransferase (UGT1A1), UGT1A1 (gene 54658)
The experiment in a line: LTEA_HepaRG_UGT1A1: Life Technologies and Expression Analysis (LTEA) Assay for UDP glucuronosyltransferase (UGT1A1) using HepaRG (AID 2283538). To be noted: mRNA level, 48 h; actives raise or lower the signal. In short, it runs like this:
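Human liver HepaRG cultures receive test chemical for 48 h, up to 100 uM in 0.5% DMSO, with phenobarbital induction controls. UGT1A1 mRNA is measured by qRT-PCR and normalized to ACTB, GAPDH and POLR2A.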

Read-out in assay [12]: UDP glucuronosyltransferase (UGT1A6), UGT1A6 (gene 54578)
The experiment in a line: LTEA_HepaRG_UGT1A6: Life Technologies and Expression Analysis (LTEA) Assay for UDP glucuronosyltransferase (UGT1A6) using HepaRG (AID 2283539). To be noted: mRNA level, 48 h; actives raise or lower the signal. The essentials: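 HepaRG, 48 h post-plating switch to serum-free induction medium; chemical 48 h, 100 uM top, half-log x8, duplicate, 0.5% DMSO. Phenobarbital 1mM induction control. UGT1A6 mRNA by TaqMan qRT-PCR; gain/loss fit vs DMSO.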

Read-out in assay [13]: X-box binding protein 1 (XBP1), XBP1 (gene 7494)
The experiment in a line: LTEA_HepaRG_XBP1: Life Technologies and Expression Analysis (LTEA) Assay for X-box binding protein 1 (XBP1) using HepaRG (AID 2283540). To be noted: mRNA level, 48 h; actives raise or lower the signal. In short, it runs like this: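 Transcript levels of XBP1, measured by qRT-PCR and normalised to three housekeeping genes, were fitted bidirectionally relative to 0.5% DMSO controls. Human HepaRG cells received eight-point half-log dilutions from 100 uM for 48 h.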

The nature of assay [14]: LTEA_HepaRG_LDH_cytotoxicity: Cytotoxicity Assessment in the Life Technologies and Expression Analysis (LTEA) Assay (AID 2283563; active means hit-call score of the fitted dose curve at least 0.9, where 1 is the maximum;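 on AC50: LDH activity released into spent culture medium as a marker of cell death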). In short, it runs like this: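 Cells were thawed and plated for 48 h. Medium was then replaced with serum-free induction medium. Chemicals (8 half-log points, maximum 100 uM, 0.5% DMSO) were added in duplicate for 48 h, after which spent medium was assayed for LDH.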

Nuclear factor erythroid 2-related factor 2 (Homo sapiens), sequence (Q16236 whole entry, looked up): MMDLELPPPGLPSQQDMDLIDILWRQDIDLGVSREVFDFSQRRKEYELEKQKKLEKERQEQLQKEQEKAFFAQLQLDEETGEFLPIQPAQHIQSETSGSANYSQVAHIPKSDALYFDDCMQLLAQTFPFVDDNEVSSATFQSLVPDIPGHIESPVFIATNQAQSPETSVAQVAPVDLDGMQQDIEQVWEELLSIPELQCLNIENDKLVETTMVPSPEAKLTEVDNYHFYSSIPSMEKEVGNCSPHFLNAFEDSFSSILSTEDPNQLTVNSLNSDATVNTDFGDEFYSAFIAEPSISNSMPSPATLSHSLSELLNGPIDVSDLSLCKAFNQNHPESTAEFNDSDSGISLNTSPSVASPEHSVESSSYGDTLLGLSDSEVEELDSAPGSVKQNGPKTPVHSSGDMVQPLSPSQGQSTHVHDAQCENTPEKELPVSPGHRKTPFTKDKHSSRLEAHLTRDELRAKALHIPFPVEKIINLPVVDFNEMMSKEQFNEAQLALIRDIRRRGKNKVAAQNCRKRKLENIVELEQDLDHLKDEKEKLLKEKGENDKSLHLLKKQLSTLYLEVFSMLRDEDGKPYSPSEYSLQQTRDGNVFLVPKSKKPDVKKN
Signal transducer and activator of transcription 3 (Homo sapiens), sequence (P40763 whole entry, looked up): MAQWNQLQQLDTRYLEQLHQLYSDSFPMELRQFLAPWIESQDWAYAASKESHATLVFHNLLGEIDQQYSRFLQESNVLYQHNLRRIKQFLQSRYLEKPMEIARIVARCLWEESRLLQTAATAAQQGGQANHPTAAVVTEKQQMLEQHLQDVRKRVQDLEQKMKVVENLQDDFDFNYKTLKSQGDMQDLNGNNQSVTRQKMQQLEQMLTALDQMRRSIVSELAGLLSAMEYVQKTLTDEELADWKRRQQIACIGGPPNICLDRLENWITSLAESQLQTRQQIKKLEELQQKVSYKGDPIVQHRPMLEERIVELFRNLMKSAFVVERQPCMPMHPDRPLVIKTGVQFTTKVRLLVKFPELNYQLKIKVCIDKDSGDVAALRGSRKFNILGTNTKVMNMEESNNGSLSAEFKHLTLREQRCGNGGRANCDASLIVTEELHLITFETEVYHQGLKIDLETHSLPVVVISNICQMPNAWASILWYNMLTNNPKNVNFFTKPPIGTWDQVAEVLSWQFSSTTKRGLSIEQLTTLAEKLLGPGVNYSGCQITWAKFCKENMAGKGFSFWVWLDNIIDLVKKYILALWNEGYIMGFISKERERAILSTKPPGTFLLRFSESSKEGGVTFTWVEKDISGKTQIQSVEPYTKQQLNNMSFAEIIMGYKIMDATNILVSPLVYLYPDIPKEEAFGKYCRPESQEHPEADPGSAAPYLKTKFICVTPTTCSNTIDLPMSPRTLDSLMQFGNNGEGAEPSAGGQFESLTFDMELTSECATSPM

Take `[Cl][Sn]([c]1ccccc1)([c]1ccccc1)[c]1ccccc1`: in [1], the AC50 is 1.73 µM (active) and 986 nM (active).

For `Clc1cccc(Cl)c1`, the call in [2], in assay [3], in assay [4], in [5], in assay [6] and in [7] was inactive. Also, the outcome is “inactive” in [8]; “inactive” in assay [9]; “inactive” in the assay with TIMP1, TIMP1 (gene 7076); “inactive” in assay [10]; “inactive” in assay [11]; “inactive” in [12]. Moreover, the result in assay [13] and in [14] was inactive.

In the case of `OC(Cc1ccccc1Cl)(Cn1[nH]cnc1=S)C1(Cl)CC1` (stereo unspecified), in assay [1], the molecule was classed as inactive.

For `CC[N+](CC)(CC)CC`, the result in assay [1] was inactive.

In the case of `CCOP(=S)(OCC)SCS(=O)(=O)C(C)(C)C`, the result in assay [1] was inactive.

Regarding `COc1ccccc1N`, the outcome in assay [2], in assay [3], in [4], in assay [5], in assay [6] and in assay [7] was inactive. The outcome in assay [8] was “inactive”; in assay [9] it was “inactive”; in the assay with TIMP1, TIMP1 (gene 7076), “inactive”; in assay [10], “inactive”; in assay [11], “inactive”; in [12], “inactive”. Besides, the molecule was classed as inactive in assay [13], in [14] and in assay [1].

For `CCCSP(=S)(OCC)Oc1ccc(SC)cc1` (stereo unspecified), in assay [1], the outcome was inactive.

Turning to `NC(=O)CCl`, the molecule was classed as inactive in assay [1].

As to `CN(CCCC(O)c1cccnc1)N=O` (stereo unspecified), the molecule was classed as inactive in assay [1].

For the molecule `CCOC(=O)Cc1ccccc1`, in assay [1], the molecule was classed as inactive.

Regarding `OCCN(CCO)CCO`, the call in assay [2], in assay [3], in [4], in assay [5], in assay [6] and in [7] was inactive. Moreover, the outcome in [8] was “inactive”; in assay [9], “inactive”; with TIMP1, TIMP1 (gene 7076) it was “inactive”; in assay [10] it was “inactive”; in assay [11] it was “inactive”; in assay [12] it was “inactive”. For the same molecule, the outcome in [13], in [14] and in assay [1] was inactive.

Regarding `O=C(N[C@H]1CN2CCC1CC2)c1ccc2c(c1)OCCO2`, the outcome in [2], in assay [3], in assay [4], in assay [5], in assay [6] and in [7] was inactive. The outcome in [8] is “inactive”; in assay [9], “inactive”; in the assay with TIMP1, TIMP1 (gene 7076), “inactive”; in [10], “inactive”; in assay [11], “inactive”; in assay [12], “inactive”. Besides, the call in assay [13] and in assay [14] was inactive.

`COc1ccc([N+](=O)[O-])cc1O`: the molecule was called inactive in [1].

As to `COc1nn(C(=O)NS(=O)(=O)c2ccccc2OC(F)(F)F)c(=O)n1C`, the molecule was classed as inactive in assay [1].

On to `CCOC(=O)c1ccccc1S(=O)(=O)NC(=O)Nc1nc(Cl)cc(OC)n1`, for which the molecule was classed as inactive in assay [1].

Turning to `Brc1c(Br)c(Br)c(Oc2c(Br)c(Br)c(Br)c(Br)c2Br)c(Br)c1Br`, in assay [1], the molecule was classed as inactive.

In the case of `Oc1cccc(-c2ccccc2)c1`, the outcome in [1] was inactive.

With `CCCCCCCCCCCCOS(=O)(=O)O`, in assay [1], the result was inactive.

As for `O=C(O)C1(c2ccc3c(c2)OC[C@H](Cc2ccc(-c4ccccc4)cc2)[C@H]3O)CCCC1`, the molecule was called inactive in assay [2], in assay [3], in [5], in assay [6], in [7] and in assay [8]. Moreover, the outcome in assay [10], in assay [11], in assay [12] and in assay [13] was inactive. The AC50 in assay [4] is 81.6 µM (active); in [9], 77.5 µM (active); in the assay with TIMP1, TIMP1 (gene 7076), 78.8 µM (active); in [14], 77.6 µM (active).

Usually AC50 stands for the midpoint of the concentration-response curve, whichever way the signal moves.
